We go through eight sequences from article PMC7862700, “An all-to-all approach to the identification of sequence-specific readers for epigenetic DNA modifications on cytosine”.

Holding throughout (test): DAPPL (digital affinity profiling via proximity ligation, sequencing); 10 mM Tris-HCl pH 7.5, 50 mM NaCl, 1 mM DTT, 4% glycerol, room temperature, 30 min; GST-TFs on glutathione beads, 16-mer random dsDNA library, 0.1% formaldehyde crosslink after washing; high values mean tight binding
Details in all cases: protein: recombinant; tags: N-terminal GST; dsDNA, one strand shown

Assay [1] concerns the target T1, FLI1 (Homo sapiens, UniProt Q01543 1-452).
T1 sequence: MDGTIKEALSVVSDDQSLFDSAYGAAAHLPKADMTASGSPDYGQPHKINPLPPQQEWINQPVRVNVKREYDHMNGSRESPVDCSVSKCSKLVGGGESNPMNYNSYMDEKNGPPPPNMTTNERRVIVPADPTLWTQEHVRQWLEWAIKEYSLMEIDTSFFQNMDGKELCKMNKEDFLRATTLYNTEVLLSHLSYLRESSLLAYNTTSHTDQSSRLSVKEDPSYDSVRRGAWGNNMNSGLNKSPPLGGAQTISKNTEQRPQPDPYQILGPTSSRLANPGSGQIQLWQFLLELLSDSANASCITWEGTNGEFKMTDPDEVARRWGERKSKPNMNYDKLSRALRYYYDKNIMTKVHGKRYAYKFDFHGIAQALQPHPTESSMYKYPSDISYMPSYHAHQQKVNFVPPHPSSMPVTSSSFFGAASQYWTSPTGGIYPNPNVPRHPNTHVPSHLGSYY
In outline: (§1)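 Binding signal is given per hexamer as its read frequency for a factor divided by its frequency in the tag-only sample. GST-fused human transcription factors were expressed in yeast, captured on glutathione beads, barcoded with DNA and pooled with that sample, then incubated with 200 nmole of a 16-mer random double-stranded DNA library in Tris/NaCl/DTT/glycerol buffer for 30 min at room temperature. The pools were then washed, crosslinked, proximity-ligated, amplified by PCR and sequenced on an Illumina NextSeq500.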

Assay [2] has as its target T2, ELK1 (Homo sapiens, UniProt P19419 1-428).
T2 sequence: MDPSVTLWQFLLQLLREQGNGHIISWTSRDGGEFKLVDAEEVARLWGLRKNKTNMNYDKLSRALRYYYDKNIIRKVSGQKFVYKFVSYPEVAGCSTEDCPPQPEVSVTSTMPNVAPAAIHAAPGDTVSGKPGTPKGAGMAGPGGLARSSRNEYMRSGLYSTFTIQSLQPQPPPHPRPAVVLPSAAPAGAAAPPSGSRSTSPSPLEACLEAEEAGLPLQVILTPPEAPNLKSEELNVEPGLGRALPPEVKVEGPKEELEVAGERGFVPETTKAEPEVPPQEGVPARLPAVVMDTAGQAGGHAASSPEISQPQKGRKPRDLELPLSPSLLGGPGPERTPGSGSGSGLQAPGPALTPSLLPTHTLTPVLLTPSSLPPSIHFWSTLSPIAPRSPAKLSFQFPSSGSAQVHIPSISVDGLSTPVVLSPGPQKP
In outline:
as §1

Assay [3] concerns the target T3, GABPA (Homo sapiens, UniProt Q06546 1-454).
T3 sequence: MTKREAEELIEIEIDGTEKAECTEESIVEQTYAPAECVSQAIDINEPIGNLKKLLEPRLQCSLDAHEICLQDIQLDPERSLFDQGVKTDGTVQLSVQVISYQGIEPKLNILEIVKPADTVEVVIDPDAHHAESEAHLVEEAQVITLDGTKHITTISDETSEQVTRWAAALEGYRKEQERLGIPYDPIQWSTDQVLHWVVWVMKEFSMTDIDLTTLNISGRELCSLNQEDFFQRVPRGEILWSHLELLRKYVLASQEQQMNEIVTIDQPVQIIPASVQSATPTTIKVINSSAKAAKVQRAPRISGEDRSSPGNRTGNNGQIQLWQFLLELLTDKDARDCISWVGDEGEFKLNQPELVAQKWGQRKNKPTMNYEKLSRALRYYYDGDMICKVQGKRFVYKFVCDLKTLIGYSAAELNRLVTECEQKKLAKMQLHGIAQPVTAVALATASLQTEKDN
A digest of the protocol:
as §1

The target of assay [4] is T4, ERG (Homo sapiens, UniProt P11308 1-479).
T4 sequence: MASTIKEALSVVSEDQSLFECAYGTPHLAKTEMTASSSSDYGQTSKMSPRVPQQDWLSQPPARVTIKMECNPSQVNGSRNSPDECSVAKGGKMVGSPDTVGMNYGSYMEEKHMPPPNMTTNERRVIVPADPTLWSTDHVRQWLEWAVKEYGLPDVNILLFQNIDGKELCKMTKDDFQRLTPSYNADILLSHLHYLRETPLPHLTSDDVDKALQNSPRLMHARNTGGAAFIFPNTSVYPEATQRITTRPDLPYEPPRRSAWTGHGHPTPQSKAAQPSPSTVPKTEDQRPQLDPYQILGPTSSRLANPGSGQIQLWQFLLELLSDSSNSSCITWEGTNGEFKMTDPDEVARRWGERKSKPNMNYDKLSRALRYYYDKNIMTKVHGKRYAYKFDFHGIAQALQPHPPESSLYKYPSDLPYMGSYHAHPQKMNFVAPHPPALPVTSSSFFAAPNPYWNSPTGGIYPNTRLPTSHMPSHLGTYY
A digest of the protocol:
as §1

In assay [5] the target is ELF1 (Homo sapiens, UniProt P32519 1-619). A digest of the protocol: as §1
The target in assay [6] is T5, EHF (Homo sapiens, UniProt Q9NZC4 1-300).
T5 sequence: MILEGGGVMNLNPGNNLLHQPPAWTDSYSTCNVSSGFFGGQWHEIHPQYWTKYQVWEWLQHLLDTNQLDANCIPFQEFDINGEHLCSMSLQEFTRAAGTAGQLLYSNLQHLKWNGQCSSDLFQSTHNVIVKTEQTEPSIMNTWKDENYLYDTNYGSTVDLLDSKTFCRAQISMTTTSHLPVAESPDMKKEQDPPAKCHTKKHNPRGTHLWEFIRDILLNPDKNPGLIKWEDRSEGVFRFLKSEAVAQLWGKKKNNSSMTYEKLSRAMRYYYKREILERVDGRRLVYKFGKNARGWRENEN
A digest of the protocol: as §1

Assay [7] has as its target SPI1 (Homo sapiens, UniProt P17947 1-270). A digest of the protocol:
as §1

Assay [8] concerns the target SPIB (Homo sapiens, UniProt Q01892 1-262). In outline: as §1
Assay [9] concerns the target T6, ELK3 (Homo sapiens, UniProt P41970 1-407).
T6 sequence: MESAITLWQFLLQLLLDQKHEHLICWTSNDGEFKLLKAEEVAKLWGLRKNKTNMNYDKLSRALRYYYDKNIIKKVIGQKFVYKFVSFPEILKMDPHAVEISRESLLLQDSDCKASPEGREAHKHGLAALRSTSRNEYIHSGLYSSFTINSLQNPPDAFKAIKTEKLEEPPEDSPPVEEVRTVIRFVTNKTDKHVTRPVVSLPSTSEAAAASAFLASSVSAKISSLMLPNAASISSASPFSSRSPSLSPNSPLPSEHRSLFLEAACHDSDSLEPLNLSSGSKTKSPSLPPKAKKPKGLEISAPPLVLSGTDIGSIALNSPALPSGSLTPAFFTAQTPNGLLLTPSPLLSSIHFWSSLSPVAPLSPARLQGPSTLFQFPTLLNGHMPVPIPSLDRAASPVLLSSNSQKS
In outline:
as §1

Sequence of ELF1 (P32519 whole entry): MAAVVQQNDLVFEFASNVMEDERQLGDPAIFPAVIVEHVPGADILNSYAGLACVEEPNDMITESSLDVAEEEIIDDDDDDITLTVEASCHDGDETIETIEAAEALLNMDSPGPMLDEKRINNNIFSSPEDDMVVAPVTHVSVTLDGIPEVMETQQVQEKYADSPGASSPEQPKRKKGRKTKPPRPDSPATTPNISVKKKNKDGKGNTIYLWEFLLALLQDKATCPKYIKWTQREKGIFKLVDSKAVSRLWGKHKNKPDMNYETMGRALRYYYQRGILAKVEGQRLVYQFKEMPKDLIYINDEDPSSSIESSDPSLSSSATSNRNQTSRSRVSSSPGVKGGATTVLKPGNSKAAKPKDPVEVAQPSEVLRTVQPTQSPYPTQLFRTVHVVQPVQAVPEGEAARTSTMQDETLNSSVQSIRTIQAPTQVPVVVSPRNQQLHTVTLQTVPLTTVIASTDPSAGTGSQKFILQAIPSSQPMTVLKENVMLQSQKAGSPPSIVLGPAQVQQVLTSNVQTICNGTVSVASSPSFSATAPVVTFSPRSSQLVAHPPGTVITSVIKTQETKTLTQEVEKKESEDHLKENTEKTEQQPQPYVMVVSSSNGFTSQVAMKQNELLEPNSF
Sequence of SPIB (Q01892 whole entry): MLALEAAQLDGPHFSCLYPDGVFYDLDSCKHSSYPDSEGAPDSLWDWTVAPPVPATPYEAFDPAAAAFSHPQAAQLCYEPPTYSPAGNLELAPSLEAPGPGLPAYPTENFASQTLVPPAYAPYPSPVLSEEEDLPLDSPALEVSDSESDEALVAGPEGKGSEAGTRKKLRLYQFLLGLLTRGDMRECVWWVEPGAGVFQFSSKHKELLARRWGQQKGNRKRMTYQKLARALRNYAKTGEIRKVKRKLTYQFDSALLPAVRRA

With CCGGCC, the binding signal is 1.27 fold enrichment (6-mer frequency, TF over GST control) in assay [1]; 1.27 fold enrichment (6-mer frequency, TF over GST control) in assay [2]; 1.13 fold enrichment (6-mer frequency, TF over GST control) in [3]; 1.18 fold enrichment (6-mer frequency, TF over GST control) in assay [4]; 1.16 fold enrichment (6-mer frequency, TF over GST control) in [5]; 1.1 fold enrichment (6-mer frequency, TF over GST control) in [6]. In addition, the binding signal in [7] is 1.04 fold enrichment (6-mer frequency, TF over GST control); in assay [8], 1.18 fold enrichment (6-mer frequency, TF over GST control); in assay [9] it was 1.33 fold enrichment (6-mer frequency, TF over GST control).

For the sequence CATTAT, the binding signal was 1.19 fold enrichment (6-mer frequency, TF over GST control) in assay [1]; 1.13 fold enrichment (6-mer frequency, TF over GST control) in assay [2]; 1.06 fold enrichment (6-mer frequency, TF over GST control) in assay [3]; 1.15 fold enrichment (6-mer frequency, TF over GST control) in [4]; 1.16 fold enrichment (6-mer frequency, TF over GST control) in [5]; 1.18 fold enrichment (6-mer frequency, TF over GST control) in [6]. The binding signal in [7] was 1.11 fold enrichment (6-mer frequency, TF over GST control); in assay [8], 1.18 fold enrichment (6-mer frequency, TF over GST control); in assay [9] it was 1.13 fold enrichment (6-mer frequency, TF over GST control).

In the case of CATCCG, the binding signal was 2.09 fold enrichment (6-mer frequency, TF over GST control) in assay [1]; 2.2 fold enrichment (6-mer frequency, TF over GST control) in assay [2]; 1.86 fold enrichment (6-mer frequency, TF over GST control) in assay [3]; 2.45 fold enrichment (6-mer frequency, TF over GST control) in assay [4]; 1.86 fold enrichment (6-mer frequency, TF over GST control) in assay [5]; 2.19 fold enrichment (6-mer frequency, TF over GST control) in assay [6]. Besides, the binding signal in assay [7] is 2.01 fold enrichment (6-mer frequency, TF over GST control); in assay [8], 2.29 fold enrichment (6-mer frequency, TF over GST control); in [9], 2.5 fold enrichment (6-mer frequency, TF over GST control).

For TTGGCC, the binding signal in assay [1] was 1.22 fold enrichment (6-mer frequency, TF over GST control); in assay [2], 1.24 fold enrichment (6-mer frequency, TF over GST control); in [3], 1.23 fold enrichment (6-mer frequency, TF over GST control); in assay [4] it was 1 fold enrichment (6-mer frequency, TF over GST control); in assay [5] it was 1.1 fold enrichment (6-mer frequency, TF over GST control); in assay [6] it was 1.17 fold enrichment (6-mer frequency, TF over GST control). Also, the binding signal in assay [7] was 1.08 fold enrichment (6-mer frequency, TF over GST control); in [8] it was 1.16 fold enrichment (6-mer frequency, TF over GST control); in assay [9], 1.12 fold enrichment (6-mer frequency, TF over GST control).

For the sequence TGGTAT, the binding signal in [1] is 1.41 fold enrichment (6-mer frequency, TF over GST control); in assay [2], 1.45 fold enrichment (6-mer frequency, TF over GST control); in [3], 1.29 fold enrichment (6-mer frequency, TF over GST control); in [4], 1.31 fold enrichment (6-mer frequency, TF over GST control); in [5] it was 1.39 fold enrichment (6-mer frequency, TF over GST control); in [6] it was 1.32 fold enrichment (6-mer frequency, TF over GST control). Also, the binding signal in assay [7] is 1.39 fold enrichment (6-mer frequency, TF over GST control); in assay [8], 1.37 fold enrichment (6-mer frequency, TF over GST control); in assay [9], 1.24 fold enrichment (6-mer frequency, TF over GST control).

CTTGCA: the binding signal in assay [1] was 1.33 fold enrichment (6-mer frequency, TF over GST control); in [2] it was 1.44 fold enrichment (6-mer frequency, TF over GST control); in [3], 1.31 fold enrichment (6-mer frequency, TF over GST control); in assay [4], 1.27 fold enrichment (6-mer frequency, TF over GST control); in [5] it was 1.4 fold enrichment (6-mer frequency, TF over GST control); in [6] it was 1.33 fold enrichment (6-mer frequency, TF over GST control). In addition, the binding signal is 1.25 fold enrichment (6-mer frequency, TF over GST control) in assay [7]; 1.26 fold enrichment (6-mer frequency, TF over GST control) in assay [8]; 1.34 fold enrichment (6-mer frequency, TF over GST control) in assay [9].

Regarding TCTGTA, the binding signal in assay [1] was 1.23 fold enrichment (6-mer frequency, TF over GST control); in assay [2], 1.19 fold enrichment (6-mer frequency, TF over GST control); in assay [3] it was 1.2 fold enrichment (6-mer frequency, TF over GST control); in assay [4], 1.11 fold enrichment (6-mer frequency, TF over GST control); in assay [5], 1.18 fold enrichment (6-mer frequency, TF over GST control); in assay [6], 1.15 fold enrichment (6-mer frequency, TF over GST control). In addition, the binding signal in [7] is 1.16 fold enrichment (6-mer frequency, TF over GST control); in assay [8] it was 1.19 fold enrichment (6-mer frequency, TF over GST control); in [9], 1.2 fold enrichment (6-mer frequency, TF over GST control).

AAACGA: the binding signal was 1.07 fold enrichment (6-mer frequency, TF over GST control) in assay [1]; 1.14 fold enrichment (6-mer frequency, TF over GST control) in assay [2]; 1.17 fold enrichment (6-mer frequency, TF over GST control) in assay [3]; 1.11 fold enrichment (6-mer frequency, TF over GST control) in assay [4]; 1.08 fold enrichment (6-mer frequency, TF over GST control) in [5]; 1.04 fold enrichment (6-mer frequency, TF over GST control) in assay [6]. Also, the binding signal in assay [7] was 1.1 fold enrichment (6-mer frequency, TF over GST control); in assay [8], 1 fold enrichment (6-mer frequency, TF over GST control); in assay [9] it was 1.14 fold enrichment (6-mer frequency, TF over GST control).
